G9a inh = G9a (human) methyltransferase inhibition; Q96KQ7; G9a H3K9 monomethylation, AlphaScreen, 2 h; Potency, µM (top dose mostly 102 µM), for the others: at the top dose activity, negative = inhibition, hits mostly inhibitors; 350,000 tested, 8.8% active; further: on the % scale 0 is the no-effect control and ±100 the full control effect; nearly all actives have a fitted effect of over 75% in size
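Chemiluminescent proximity detection of H3K9 monomethylation, read after 10 min bead incubation in the dark. Reaction: 20 nM G9a, 500 nM biotin-H3K9 peptide, 20 uM SAM cofactor, 2 h, room temperature, following 15 min enzyme-compound preincubation.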
HP1b binding inh = HP1-beta chromodomain-methylated histone interaction inhibition; 390,000 tested, 0.56% active; AlphaScreen HP1-beta / biotin-H3K9me3 peptide binding; P83916; Potency, µM (titrated, usually from 114 µM), without a hit: top-dose activity change, negative = inhibition, usual class: inhibitors; further: nearly all actives have a fitted effect of over 70% in size
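AlphaScreen: HP1-beta (50 nM) preformed 30 min with biotin-H3(1-18)K9me3 peptide (50 nM) in PBS pH 7.4, 0.01% Tween-20. Compound added for 30 min at RT, then streptavidin donor/nickel chelate acceptor beads (10 ug/mL) for 30 min.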
JMJD2A Tudor inh = JMJD2A Tudor domain (human) inhibition | AlphaScreen JMJD2A-Tudor / H3K4me3 peptide binding | Potency, µM (doses to about 114 µM), inactives show at the highest dose activity change, negative = inhibition, most hits filed as inhibitors | AID 504339 | O75164 | 390,000 tested, 4.4% active; further: on the % scale 0 is the no-effect control and ±100 the full control effect; nearly all actives have a fitted effect of over 50% in size
VDR inh = vitamin D3 receptor (human) inhibition. VDR-SRC2-3 peptide fluorescence polarization, 2 h. Potency, µM, without a hit: max response, negative = inhibition, most hits filed as inhibitors. 400,000 tested, 0.93% active. AID 504847; further: on the % scale 0 is the no-effect control and ±100 the full control effect
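Reagent solutions, kept cold and dark, are dispensed first; compounds are then pinned in at 23 nl, plates briefly spun, and incubated 2 h at ambient temperature. Inhibition of VDR–SRC2-3 peptide binding is read by fluorescence polarization.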
BAZ2B inh = inhibitors of human BAZ2B bromodomain; 360,000 tested, 4.4% active; AID 504333; Q9UIF8; AlphaScreen BAZ2B-H3K14Ac peptide displacement; Potency, µM (highest dose often 114 µM), for the others: at the highest dose activity change, negative = inhibition, most hits filed as inhibitors; further: on the % scale 0 is the no-effect control and ±100 the full control effect; nearly all actives have a fitted effect of over 60% in size
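Complex of BAZ2B and biotin-H3K14Ac (50 nM apiece) forms over 30 min at RT, then faces library compounds up to 110 uM for another 30 min; AlphaScreen beads added, 20 min dark incubation, luminescence read.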
PLK1 PBD inh = inhibitors of human PLK1 polo-box domain binding; P53350; Plk1 PBD binding of FITC phosphopeptide, fluorescence polarization; Potency, µM, for inactives: max response, negative = inhibition, usual class: inhibitors; 360,000 tested, 2.8% active; further: series mostly up to about 57 µM; on the % scale 0 is the no-effect control and ±100 the full control effect; nearly all actives have a fitted effect of over 65% in size
Starred values were filed as active, the others as inactive; ? = inconclusive; nt = not tested or not shown; [ ] = remark or other dose. Hits are enriched below; roughly 11% of the tested compounds scored in any of these assays. The call rests on the fitted dose curve; in most records, active means well fitted curve in the direction sought with a large enough effect; inconclusive means small, poorly fitted or top-dose-only effect, or another doubt; inactive means no such curve, though single readings can be large; an effect the other way counts as inactive or inconclusive. Potency means the concentration at half of the fitted maximal effect.

SMILES	G9a inh	HP1b binding inh	JMJD2A Tudor inh	VDR inh	BAZ2B inh	PLK1 PBD inh
O=[N+]([O-])c1ccc(O)c(/C=N/Nc2nn[nH]n2)c1	-2%	37%	10µM*	17%	6.3µM*	-16%
CCc1ccccc1NC(=O)C1CCN(c2cnccn2)CC1	-10%	12%	0%	16%	-10%	0%
COc1ccccc1CNCC(=O)Nc1ccc(N2CCOCC2)cc1	4.5µM*	8%	40µM*	-9%	50µM*	?
CCN(CC)CC(O)CN1c2ccccc2Sc2ccccc21 (stereo not drawn)	1%	5%	?	-9%	?	-2%
CCCCNC(=O)Cc1cc(=O)[nH]c(=O)[nH]1	1%	40%	-10%	-4%	4%	-2%
COc1cc(OC)c(NC(=O)CCc2nc(C3=CCN(Cc4cccc(Cl)c4)CC3)no2)cc1Cl	?	16%[57 µM]	?	10%	-28%	nt
O=C1C(NS(=O)(=O)c2cccs2)=C(N2CCOCC2)C(=O)c2ccccc21	40µM*	?	?	-4%	40µM*	-9%
Oc1ccccc1/C=N/n1cnnc1	50µM*	12%	79µM*	8%	9%	2%
O=C(OC[C@H]1O[C@@H](OC(=O)c2cc(O)c(O)c(OC(=O)c3cc(O)c(O)c(O)c3)c2)[C@H](OC(=O)c2cc(O)c(O)c(OC(=O)c3cc(O)c(O)c(O)c3)c2)[C@@H](OC(=O)c2cc(O)c(O)c(OC(=O)c3cc(O)c(O)c(O)c3)c2)[C@@H]1OC(=O)c1cc(O)c(O)c(OC(=O)c2cc(O)c(O)c(O)c2)c1)c1cc(O)c(O)c(OC(=O)c2cc(O)c(O)c(O)c2)c1	1.4µM*	nt	nt	nt	0.79µM*	nt
CN1CCN(C(=O)c2cn(C)c3ccc(S(=O)(=O)N(C)C4CCCCC4)cc3c2=O)CC1	56µM*	20%	-27%	-18%	-28%	-35%
O=S(=O)(c1cccc2nsnc12)N1CCN(c2ccc(F)cc2)CC1	?	-4%	?	4%	nt	-11%
C=CCn1c(=O)/c(=C/c2ccc(C)o2)s/c1=C(/C#N)C(=O)c1ccccc1	?	?	-18%	58%	11µM*	?
O=C(NCCN1CCOCC1)c1cc(Cl)ccc1Cl	19%	27%	-15%	-24%	-1%	-13%
CCn1cc(/C=C(\NC(=O)c2cc(OC)c(OC)c(OC)c2)C(=O)N2CCOCC2)c2ccccc21	nt	nt	nt	nt	nt	7%
CCOc1ccc(NS(=O)(=O)c2cc(C(=O)N3CCN(c4ccccc4O)CC3)ccc2Cl)cc1	?	7%	-27%	-11%	?	4%
CCCn1c(C2CCCN2c2nc(-c3ccc(C)cc3)cs2)nc2ccccc21 (stereo not drawn)	40µM*	-11%	-28%	-12%	?	?
COc1ccc(CCNCC(=O)Nc2ccc(C(=O)N3CCCCC3)cc2)cc1	8.9µM*	?	1.4µM*	-1%	40µM*	-4%
COc1ccc(-n2c(CN3CCN(c4ccccn4)CC3)nc3ccc([N+](=O)[O-])cc3c2=O)c(OC)c1	32µM*	3%	?	-21%	?	-6%
Oc1ccc(Br)cc1/C=N/n1c(C2CCCCC2)n[nH]c1=S	50µM*	-18%	?	-28%	?	27µM*
CCOc1ccc2[nH]cc(S(=O)(=O)c3ccc(Cl)cc3)c(=O)c2c1	71µM*	16%	-17%	-10%	?	-10%
Cc1cc2nnc(SC(C)C#N)n2c2ccccc12 (stereo not drawn)	3.2µM*	3%	10µM*	-23%	6%	21µM*
O=C(N=Nc1c(O)[nH]c2ccc([N+](=O)[O-])cc12)c1ccccc1Cl	?	10%	?	-22%	56µM*	?
O=S(=O)(c1ccccc1)N1CCN(C2CCN(Cc3ccccc3)CC2)CC1	-1%	1%	-6%	37%	1%	-10%
CCCN1C(=O)C2C(C(=O)Nc3cccc(OC)c3)C3C=CC2(O3)C1C(=O)NC1CCCCC1 (stereo not drawn)	-2%[59 µM]	16%	-6%	19%	0%	-7%
FC(F)(F)c1ccc(/C=N/N2CCN(Cc3ccccc3)CC2)cc1	?	?	?	3%	?	-8%
SMILES	G9a inh	HP1b binding inh	JMJD2A Tudor inh	VDR inh	BAZ2B inh	PLK1 PBD inh
COc1cc(NC(=S)Nc2ccc(OC(F)F)cc2)cc(OC)c1	?	14%	-19%	4%	-14%	-19%
CN(C(=O)c1sc2nc(N3CCOCC3)c3c(c2c1N)CCCC3)c1ccccc1	?	40%	4%	-15%	3%	-9%
COc1ccc2nc(C3CCCCC3)c3c(c2c1)CCC3	nt	96%	18%	9%	nt	2%
S=c1[nH]nc(-c2ccccc2)n1/N=C/c1cccc(Cl)c1	nt	10%	71µM*	-4%	-12%	-21%
Cc1ccc(OCCCNCCO)c(Br)c1	-33%[59 µM]	36%	-7%	-1%	0%	-3%
CCCn1nnnc1NCc1ccccc1C	-3%	65%	-3%	-12%	?	-8%
CC1(C)C(=O)Nc2ccccc2N1C(=O)CSc1nnc2c(Cl)cc(Cl)cn12	3%[59 µM]	21%	-11%	12%	7%	-6%
CCOC(=O)c1cccc(NC(=O)Cn2c(=O)c3cccn3c3ccccc32)c1	1%[59 µM]	55%	-18%	2%	-17%	nt
O=C(COc1ccccc1/C=C1\SC(=O)NC1=O)Nc1ccccc1	-49%	2%	-23%	-24%	nt	?
Cc1cnc(CNc2cc(-c3ccc4c(c3)OCO4)ncn2)cn1	?	nt	nt	-14%	nt	nt
C=C(C)CC1N(c2cccc(OC)c2)C(=O)C2C(C(=O)O)C3C=CC21O3 (stereo not drawn)	1%	17%	-23%	-20%	3%	27µM*
Cc1ccc(N2CCN(/N=C/c3ccccc3[N+](=O)[O-])CC2)cc1	7.9µM*	?	?	15%	?	-1%
COc1cc(F)ccc1S(=O)(=O)n1c(C)nc2ccccc21	nt	41%	-7%	-6%	5%	-13%
O=C(Nc1cc(-c2nc3ccccc3o2)ccc1Cl)c1cccc2c(Cl)cccc12	9%[59 µM]	8%	-16%	-3%	-7%	nt
CC(=O)C1=C(O)C(=O)N(c2ccc(O)cc2)C1c1ccccc1[N+](=O)[O-] (stereo not drawn)	14µM*	-3%	-7%	5%	-28%	-20%
Cc1nc(CN2CCN(C(=O)c3ccc(Br)cc3)CC2)cs1	?	16%	-10%	-10%	1%	-3%
O=S(=O)(c1ccc2oc(=S)[nH]c2c1)N1CCOCC1	1.3µM*	-41%	79µM*	?	-38%	2.7µM*
Cc1ccc(C)c(NC(=O)CN(C)C(=O)c2cccc(N3C(=O)CCC3=O)c2)c1	40µM*	3%	-6%	17%	-4%	-5%
O=C(Oc1ccc(N(Cc2cccs2)C2=NS(=O)(=O)c3ccccc32)cc1)c1ccccc1Cl	-6%[59 µM]	?	?	?	-1%	2.7µM*

Source: PubChem BioAssay
